Inconclusive results are not listed. A call without a number means that no potency is given here. The source made the active and inactive calls. The call rests on the fitted dose curve; in most records, active means well fitted inhibition curve with a large enough effect; inconclusive means small, poorly fitted or top-dose-only effect; inactive means flat fitted curve, though single readings scatter. Peptide text beside a SMILES is read from it.
test system: P93_24; experiment: qHTS profiling for inhibitors of Plasmodium falciparum proliferation (AID 504749); further: nearly all actives have a fitted effect of over 60% in size; details: P. falciparum in erythrocytes, SYBR Green DNA, 72 h; series mostly up to 12.8 µM
Procedure, shortened: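 SYBR Green fluorescence (ex 485 nm, em 535 nm) reports parasite DNA after 72 h compound exposure of infected red cells at 0.3% parasitemia, 2.5% hematocrit; signal normalized to 0.29 uM artemisinin and vehicle wells.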
Potency means the concentration at half of the fitted maximal effect.

Question: How did the Potency turn out when `CCC(C)C(=O)OC1CCC=C2C=CC(C)C(CCC3CC(O)CC(=O)O3)[C@@H]21` (stereo partly specified) was run?
Answer: inactive

Question: With `C[C@]1(c2ccccc2)OC(C(=O)O)=CC1=O` as the compound, how does the Potency read?
Answer: inactive

Question: How did the Potency turn out when `OCC1OC([S-])[C@H](O)C(O)C1O.[Au+]` (stereo partly specified) was run?
Answer: inactive

Question: `COC(=O)N/N=C/C1=C[N+](=O)c2ccccc2[N+]1=O` was tested. Which Potency did it give?
Answer: inactive

Question: For `CN1CC(=O)N=C1N`, which Potency is on record?
Answer: inactive

Question: For `CNC1CC(N)[C@H](O)[C@@H](O[C@@H]2OC(CO)C3OC4(OC(C(N)CO)C(O)C(O)C4O)O[C@@H]3[C@H]2O)C1O` (stereo partly specified), which Potency is on record?
Answer: inactive

Question: `COC1C=CO[C@@]2(C)Oc3c(C)c(O)c4c(O)c(c(C=NN5CCN(C)CC5)c(O)c4c3C2=O)NC(=O)/C(C)=C\C=CC(C)C(O)[C@@H](C)C(O)C(C)[C@H](OC(C)=O)C1C` (stereo partly specified) was tested. Which Potency did it give?
Answer: 251 nM (active)

Question: With `CC(=O)N[C@@H]1C(O)OC(CO)C(O)C1O` (stereo partly specified) as the compound, how does the Potency read?
Answer: inactive

Question: How did the Potency turn out when `CCC(CCC(C)C1CCC2C3CC=C4CC(O)CC[C@@]4(C)C3CC[C@@]12C)C(C)C` (stereo partly specified) was run?
Answer: inactive

Question: With `COc1ccc(CC(N)C(=O)NC2C(CO)OC(n3cnc4c(N(C)C)ncnc43)C2O)cc1` (stereo unspecified) as the compound, how does the Potency read?
Answer: 708 nM (active)

Question: With `CCCC(=O)O[C@]1(C(=O)CO)CCC2[C@@H]3CCC4=CC(=O)CC[C@]4(C)C3C(O)C[C@]21C` (stereo partly specified) as the compound, how does the Potency read?
Answer: inactive

Question: How did the Potency turn out when `COC(=O)C(Cc1ccccc1)NC(=O)C(N)CC(=O)O` (stereo not drawn) (H-Asp-Phe-OMe; configuration not given here) was run?
Answer: inactive

Question: How did the Potency turn out when `CC[C@@]12CCCN3CCc4c(n(c5ccccc45)[C@](O)(C(=O)OC)C1)C32` (stereo partly specified) was run?
Answer: inactive

Question: Which Potency does the source give for `CC1(C)SC2C(N3C(=O)C(c4ccccc4)NC3(C)C)C(=O)N2C1C(=O)O` (stereo unspecified) here?
Answer: inactive

Question: With `CC1CCC(C(C)C)C(=O)C1` (stereo unspecified) as the compound, how does the Potency read?
Answer: inactive

Question: `CC(=O)N[C@H](CC(C)C)C(=O)O` was tested. Which Potency did it give?
Answer: inactive

Question: How did the Potency turn out when `CC(C)C1CCC(C(=O)NC(Cc2ccccc2)C(=O)O)CC1` (stereo unspecified) was run?
Answer: inactive

Question: Which Potency does the source give for `COc1ccc2cc(C(C)CO)ccc2c1` (stereo unspecified) here?
Answer: inactive

Question: How did the Potency turn out when `COc1ccc2cc1Oc1ccc(cc1)CC1c3c(cc4c(c3Oc3cc5c(cc3OC)CCN(C)C5C2)OCO4)CCN1C` (stereo unspecified) was run?
Answer: 6310 nM (active)

Question: For `CNC1C(OC2C(O[C@@H]3C(O)C(O)[C@@H](N=C(N)N)C(O)C3N=C(N)N)OC(C)[C@@]2(O)CO)OC(CO)C(O)C1O` (stereo partly specified), which Potency is on record?
Answer: inactive

Question: `CC1C2CCC3C4CC=C5CC(N(C)C)CC[C@@]5(C)C4CC[C@@]32CN1C` (stereo partly specified) was tested. Which Potency did it give?
Answer: inactive

Question: `C[C@]12C=CC(=O)C=C1CCC1C2C(O)C[C@]2(C)C1CC[C@]2(O)C(=O)CO` (stereo partly specified) was tested. Which Potency did it give?
Answer: inactive

Question: For `COc1ccc2c(c1)N(C[C@@H](C)CN(C)C)c1ccccc1S2`, which Potency is on record?
Answer: inactive

Question: How did the Potency turn out when `CCOC(=O)C1=CC(OC(CC)CC)C(NC(C)=O)C(N)C1` (stereo unspecified) was run?
Answer: inactive

Question: `CN(C)CCc1c[nH]c2ccc(CC3COC(=O)N3)cc12` (stereo unspecified) was tested. Which Potency did it give?
Answer: inactive

Question: How did the Potency turn out when `NCC1CCC(N)C(O[C@@H]2C(O)[C@H](O[C@H]3OC(CO)C(O)C(N)C3O)[C@@H](N)C[C@H]2N)O1` (stereo partly specified) was run?
Answer: inactive

Question: With `OCC1O[C@H](OC2C(CO)O[C@@](O)(CO)C2O)C(O)C(O)C1O` (stereo partly specified) as the compound, how does the Potency read?
Answer: inactive

Question: `CC1(C)OC2CO[C@]3(COS(N)(=O)=O)OC(C)(C)OC3C2O1` (stereo partly specified) was tested. Which Potency did it give?
Answer: inactive

Question: How did the Potency turn out when `CC(=O)OC1CCC2C3CCc4cc(O)ccc4C3CCC12C` (stereo unspecified) was run?
Answer: inactive

Question: Which Potency does the source give for `CN(C)CCCOC1C(C(O)CO)OC2OC(C)(C)O[C@@H]21` (stereo partly specified) here?
Answer: inactive

Question: For `COc1cc(C2c3cc4c(cc3C(O[C@@H]3OC5COC(c6cccs6)OC5C(O)C3O)C3COC(=O)C23)OCO4)cc(OC)c1O` (stereo partly specified), which Potency is on record?
Answer: 1580 nM (active)

Reference: PubChem BioAssay (NCATS)
